This is one part of a sample in which hits are shown more often than they occur.
LmPK inh – inhibitors of Leishmania mexicana pyruvate kinase; Q27686; purified LmPK, Kinase-Glo ATP luminescence, 1 h; Potency, µM (highest dose often 57.5 µM), hits mostly inhibitors; actives 0.37% (n = 290,000)
Target sequence (Q27686 whole entry, looked up): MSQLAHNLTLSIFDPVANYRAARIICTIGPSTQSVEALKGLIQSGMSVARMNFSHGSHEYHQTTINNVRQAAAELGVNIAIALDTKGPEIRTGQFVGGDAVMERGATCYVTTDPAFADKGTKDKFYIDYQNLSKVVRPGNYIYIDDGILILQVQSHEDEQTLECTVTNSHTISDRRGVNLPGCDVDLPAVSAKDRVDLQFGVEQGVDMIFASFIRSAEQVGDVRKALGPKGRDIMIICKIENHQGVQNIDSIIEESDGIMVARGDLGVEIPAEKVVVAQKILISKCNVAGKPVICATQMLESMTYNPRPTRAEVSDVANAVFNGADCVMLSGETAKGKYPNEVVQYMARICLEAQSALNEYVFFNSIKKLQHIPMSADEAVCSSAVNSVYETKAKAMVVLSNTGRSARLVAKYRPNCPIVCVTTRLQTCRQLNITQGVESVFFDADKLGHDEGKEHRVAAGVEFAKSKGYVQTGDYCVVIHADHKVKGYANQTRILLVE
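0.1 nM LmPK, 0.5 mM PEP, 0.1 mM ADP; 50 mM imidazole pH 7.2, 7 mM MgCl2, 50 mM KCl; 1 h RT. Kinase-Glo luminescence readout, normalized to no-enzyme (full inhibition) and uninhibited wells.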
Tb PYK inh – inhibitors of Trypanosoma brucei pyruvate kinase. TbPYK enzyme, Kinase-Glo Plus ATP luminescence, 45 min. Potency, µM (top dose mostly 76.8 µM), usual class: inhibitors. actives 0.12% (n = 410,000). AID 624173; further: nearly all actives have a fitted effect of over 50% in size
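Assay buffer: 50 mM TEA pH 7.2, 100 mM KCl, 10 mM MgCl2, 0.05% BSA, 0.01% Tween-20. Pyruvate kinase from T. brucei plus substrate met compound, then ADP (130 uM final). Luminescence was read post 45 min RT.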
Cycloheximide cs – counter-screen for Shiga toxin inhibitors: cycloheximide protein synthesis inhibition. cell reporter, cycloheximide protein synthesis inhibition counterscreen. max response, %. actives 12% (n = 300,000); in the data active means max response mostly above about 13%, no sharp cut-off; inactive means mostly below about 14%; further: read at 38.3 µM for the half of the compounds with a filed dose
SARS PLpro yeast – blocks SARS-CoV papain-like protease in a yeast assay; actives 0.19% (n = 330,000); Potency, µM (series often up to 32.9 µM), actives largely listed as activators; S. cerevisiae expressing SARS-CoV PLpro, growth rescue; calls by dose curve; further: nearly all actives have a fitted effect of over 55% in size
Shiga toxin inh – Shiga toxin inhibition; inhibition, % at 38.7 µM; actives 9.2% (n = 290,000); Vero cells, Shiga toxin protein synthesis inhibition reporter; in the data active means inhibition mostly above about 28%, no sharp cut-off; inactive means mostly below about 43%
NS1 function inh – influenza NS1 inhibition | Potency, µM (titrated, usually from 46.1 µM) | actives 0.4% (n = 270,000) | AID 2326; calls by dose curve; further: actives are rising curves; nearly all actives have a fitted effect of over 50% in size
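OD600 was taken as the measure of yeast growth restored by compound in an NS1-expressing S. cerevisiae strain. Cells had been washed out of glucose medium and diluted 1:100 into galactose -URA medium, pH 6.0.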
Numbers stand for hits; . = inactive; ? = inconclusive; / = not tested or not shown; [ ] = remark or other dose. Unless noted, the call rests on the fitted dose curve; in most records, active means well fitted curve in the direction sought with a large enough effect; inconclusive means small, poorly fitted or top-dose-only effect, or another doubt; inactive means no such curve, though single readings can be large; an effect the other way counts as inactive or inconclusive.

SMILES | LmPK inh | Tb PYK inh | Cycloheximide cs | SARS PLpro yeast | Shiga toxin inh | NS1 function inh
COc1cc2c(cc1OC)C(c1ccc(F)cc1)N(c1cccc(C#N)c1)C(=O)C2 (centres undefined) | / | . | / | / | / | /
C=CCn1c(C)cc(C(=O)CSc2nnc(Cc3ccccc3)o2)c1C | . | . | 31 | ? | . | .
CC1=CN2C(=N)/C(=C/c3ccc([N+](=O)[O-])o3)C(=O)N=C2S1 | . | . | . | . | . | .
CNC(=O)COc1ncnc2sccc12 | . | . | . | . | . | .
CCOC(=O)c1ccc(N2CSC3=C(C#N)C(c4cccs4)CC(=O)N3C2)cc1 (centres undefined) | . | ? | . | . | . | .
Cc1ccc2nc(N(CCN(C)C)C(=O)c3cc(Cl)sc3Cl)sc2c1 | . | . | 21.8 | . | 32.8 | .
C[C@H](CO)N1C[C@H](C)[C@@H](CN(C)C(=O)Nc2ccc3c(c2)OCO3)Oc2c(NC(=O)Nc3ccc4c(c3)OCO4)cccc2C1=O | / | . | / | . | / | /
Cc1ccc(C(=O)Nc2ccc3ncccc3c2)cc1 | . | . | 13.8 | . | . | .
CC(C)CCN1CC(O)=C(c2nc3ccccc3[nH]2)C1=N | . | . | 16.7 | . | . | .
CCOC(=O)C1=C(COC(=O)/C=C/c2ccc(OC)cc2)NC(=O)NC1C (centres undefined) | / | . | / | . | / | /
Cc1ccc(S(=O)(=O)N2CCCN(C(=O)c3ccc(-n4nccc4C)cc3)CC2)cc1 | / | . | / | . | / | /
CN(CCOc1ccccc1)CC(=O)Nc1cccc(C#N)c1 | . | . | . | . | . | .
CCC(=O)N1CCc2cc(Br)cc(S(=O)(=O)CCC(=O)Nc3ccc(CC)cc3)c21 | / | . | / | / | / | /
O=C(Nc1ccc2c(c1)OCCO2)c1ccc(Br)c(S(=O)(=O)N2CCOCC2)c1 | . | . | 32 | . | 52 | .
O=C(NCc1ccco1)c1cc(-c2ccccc2)nc2ccccc12 | . | . | 24 | . | . | .
COc1ccc(-c2nnc(SCC(=O)c3cccs3)o2)cc1 | . | . | 29 | . | 95 | .
Cc1sc(NC(=O)c2ccco2)nc1-c1ccc2c(c1)CC(C)N2C(=O)C1CC1 (centres undefined) | . | . | 31 | . | 175 | .
CC(=O)c1ccc(NC(=O)c2cn(-c3ccccc3)nc2-c2ccc(Br)cc2)cc1 | / | . | / | / | / | /
O=C(Nc1ccccc1[N+](=O)[O-])C1COc2ccccc2O1 (centres undefined) | . | . | 27.3 | . | 38.0 | .
O=C(CCc1ccccc1)Nc1ccccc1[N+](=O)[O-] | . | . | 26 | . | 54 | .
Cc1ccc2nc(NC(=O)c3ccc4c(c3)OCO4)sc2c1 | . | . | 62 | . | 76 | .
O=S(=O)(c1ccc(N=C2NN=C(c3cc(F)ccc3F)CS2)cc1)N1CCOCC1 | . | ? | . | . | . | /
CN(C)CCCN(C(=O)c1nc2ccccc2s1)c1nc2ccc(F)cc2s1 | / | . | / | / | / | /
O=C(CSc1oc(-c2ccco2)nc1S(=O)(=O)c1ccc(Br)cc1)c1ccc(Cl)cc1 | / | . | / | / | / | /
CCOC(=O)N1CCN(C/C(Cl)=C/c2ccccc2)CC1 | . | . | 14 | . | 20 | .
SMILES | LmPK inh | Tb PYK inh | Cycloheximide cs | SARS PLpro yeast | Shiga toxin inh | NS1 function inh
Cc1ccc(-c2noc(CN3CCCCC3)n2)cc1 | . | . | 49 | . | 91 | .
c1ccc(COc2ccc(OCCCCN3CCCCC3)cc2)cc1 | . | . | 55 | . | 70 | .
CCC(=O)N(C)CCc1cc2c(c(OC)c1/C=N/Nc1ccc(C(=O)O)cc1)OCO2 | . | . | 35.2 | . | . | .
CC(=O)c1cc(C(=O)NC2CCCc3c2cnn3-c2cc(C)cc(C)c2)[nH]n1 (centres undefined) | . | . | 29.3 | . | 35.1 | .
CCC(C)[C@@H](C(=O)Nc1ccc2c(c1)OCO2)N1Cc2ccccc2C1=O (some centres undefined) | . | . | . | . | . | .
CCOc1ccc(/C=C/C(=O)Nc2ccc(OC)cc2[N+](=O)[O-])cc1 | . | . | . | . | . | .
Cc1ccc(NCc2nnc3n2CCCCC3)cc1Cl | / | . | / | / | / | /
O=C(c1cc(-c2ccc(Cl)cc2)on1)N(Cc1cccc(F)c1)Cc1ccco1 | / | . | / | / | / | /
Cc1cccc(C)c1NC(=O)CNC(=O)C12CC3CC(CC(O)(C3)C1)C2 | / | . | / | . | / | /
Nn1cnnc1N/N=C/c1cc(Br)cc(Br)c1O | . | . | . | . | . | .
CC(C)[C@H](NC(=O)[C@@H]1CSC2c3ccccc3C(=O)N21)C(=O)N1CCCCC1 (some centres undefined) | . | . | . | . | . | .
OCCCNCc1ccc(-c2ccccc2)cc1 | . | . | . | . | . | .
COc1ccc(/C=C/C(=O)N2CCOCC2)cc1OC | . | . | . | . | . | .
CCOC(=O)C1(CC2CC2)CCN(C(=O)c2cc(C3CC3)nc3ccccc23)CC1 | . | . | 34 | . | 55 | .
Nc1c(-c2ccccc2)cnn1-c1cccc(C(F)(F)F)c1 | . | . | 68 | . | 83 | .
C/C=C/c1ccc2c(c1)OCO2 | / | . | / | . | / | /
COc1ccccc1Cc1nc(-c2ccc(Br)o2)no1 | . | . | 34 | . | . | .
C[C@H](CO)N1C[C@H](C)[C@@H](CN(C)Cc2ccccc2)Oc2ccc(NC(=O)Cn3cnnn3)cc2C1=O | / | . | / | . | / | /
Cc1cc(Nc2ccccc2)n(C(=O)c2ccccc2)n1 | . | . | 47 | . | . | .
Cc1c(C2Nc3ccccc3C(=O)N2O)cnn1C (centres undefined) | . | . | 16.7 | . | . | .
COCCCNC(=O)c1ccc(-n2c(-c3ccccc3)cc3c2CCCCC3)cc1 | / | . | 22.7 | / | 103.4 | /
Cc1ccccc1NC(=S)Nn1cnnc1 | . | . | . | . | . | .
COC(=O)c1sccc1NC(=O)CC1C(=O)NCCN1C(=O)c1ccc(C)c(C)c1 (centres undefined) | . | . | . | . | . | .
Cc1cc2cc(C(c3nnnn3Cc3ccco3)N3CCCCC3)c(=O)[nH]c2cc1C (centres undefined) | . | . | . | . | . | .
COc1ccc(-c2noc(C3CCCN(C(=O)c4cccc(F)c4)C3)n2)cc1 (centres undefined) | . | . | . | . | / | .
SMILES | LmPK inh | Tb PYK inh | Cycloheximide cs | SARS PLpro yeast | Shiga toxin inh | NS1 function inh
C#C[C@]1(OC(C)=O)CC[C@H]2[C@@H]3CCC4=C/C(=N/O)CC[C@@H]4[C@H]3CC[C@@]21CC | / | . | / | / | / | /
CC(C)c1ccc(/C=C/C(=O)NC(=S)NN2CCOCC2)cc1 | . | . | 17 | . | . | ?
CCn1c(/C=C/c2ccccc2[N+](=O)[O-])nc2ccccc2c1=O | . | . | . | . | . | /
Cc1cc(C)c(NC(=O)CCCCCNC2CCCCC2)c(C)c1 | . | . | . | . | . | .
Cn1c(O)c(/C=N/NC(=O)c2cc3ccccc3cc2O)c2ccccc21 | . | . | . | . | 80 | .
c1ccc2[nH]c(CSc3ncnc4c3oc3ccccc34)nc2c1 | . | . | 16 | . | 62 | .
CSc1ccccc1-c1nnc(-c2ccc(Cl)cc2Cl)o1 | . | . | . | . | . | .
O=c1c2oc3ccccc3c2[nH]c(=S)n1-c1ccc(F)cc1 | .[11.5 µM] | . | . | . | . | /
O=C(/C=C/c1ccccc1F)N1CCN(c2ccccn2)CC1 | . | . | 17 | . | . | .
Cn1c(NCCc2ccncc2)nc2cc(-c3ccccc3)sc2c1=O | / | . | / | / | / | /
COc1cccc2[nH]c(-c3ccccn3)nc12 | / | / | / | / | / | .
COc1ccc(-c2noc(C3CCCN(C(=O)c4ccccc4)C3)n2)cc1 (centres undefined) | . | . | 32 | . | 43 | .

Assay outcomes as filed in PubChem BioAssay.
